GC-A act: GC-A stimulated cGMP production enhancers – HEK293 GC-A cells, cGMP TR-FRET, EC30 ANP, primary screen; Atrial natriuretic peptide receptor 1 (Homo sapiens), P16066; 0% at EC30 ANP, 100% saturating ANP; activation, % at 10 µM; 370,000 tested, 0.14% active; AID 1671463, 2021; in the data active means activation above about 40%
HDAC3 inhib: HDAC3 deacetylase inhibitors, primary screen, biochemical, fluorescence, cell-free homogeneous. Histone deacetylase 3 (Homo sapiens), O15379. recombinant HDAC3, fluorogenic peptide/trypsin coupled. inhibition, % at 8.3 µM. 320,000 tested, 0.15% active. AID 2718, 2010; in the data active means inhibition above about 26%, passing the limit was not always enough
NPR2 activator: human GC-B receptor activators, primary screen, HEK293 GC-B cells, cGMP TR-FRET, EC30 CNP; Atrial natriuretic peptide receptor 2 (Homo sapiens), P20594; 0% at EC30 CNP, 100% saturating CNP; activation, % at 10 µM; 370,000 tested, 0.11% active;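 active means activation at 10 µM reaching about 35% in either raw or pattern-adjusted values, limit read from the data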
ALR inh: inhibitors of human ALR sulfhydryl oxidase, primary screen, biochemical, H2O2 detection, HRP-luminol luminescence, single point | 290,000 tested, 3.8% active | inhibition, % (test concentration not listed) | purified ALR, DTT oxidation | FAD-linked sulfhydryl oxidase ALR (Homo sapiens), P55789 | AID 485317, 2010;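 active means mean replicate inhibition above about 79%, with every replicate also reaching it, limit read from the data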
Numbers without * were called inactive; u = inconclusive; x = no result given. This excerpt belongs to a sample that is enriched for hits.

SMILES | GC-A act | HDAC3 inhib | NPR2 activator | ALR inh
COc1cc(-c2nc(=S)[nH][nH]2)cc(OC)c1OC | 3.1 | u | 0.6 | 98.6*
C/C(=N/NC(=O)c1ccc(-c2ccccc2)cc1)c1cc(O)cc(O)c1 | -0.8 | 2.7 | -4.5 | 98.7*
c1cnc2nc3c4ccccc4c4ccccc4c3nc2c1 | -30.1 | x | -15.7 | x
CCC(c1nnc(SCC(=O)Nc2ccc(C(=O)Nc3ccccc3OC)cc2)o1)N(C)C (centres undefined) | 2.7 | 1.3 | -4.3 | 98.6*
Cc1ccc(C(=O)CSc2nc(N)cc(=O)[nH]2)cc1C | -4.9 | 5.0 | -4.6 | 99.1*
O=C(Cn1nnc(-c2ccccc2)n1)OCc1ccccc1 | 20.2 | 4.1 | -4.9 | -0.3
O=C1CSC(c2ccc(F)cc2)N1c1ccccc1F (centres undefined) | -2.1 | -4.9 | 3.6 | 6.3
CCOC(=O)C1(CCOc2ccccc2)CCN(CC(O)CO)CC1 (centres undefined) | -2.4 | 0.0 | 1.4 | x
Cc1ccc(-c2ccc(CCC(=O)O)n2NC(=O)c2ccco2)cc1 | -1.4 | -0.1 | -3.6 | 91.9*
COC(=O)c1ccc(CSc2nc3c(cnn3-c3ccc(C)cc3)c(=O)[nH]2)o1 | 3.5 | 3.9 | 19.0 | -0.1
CC1(C)Nc2ccccc2N(CC(=O)N2CCCCC2)C1=O | 2.8 | 0.8 | 5.7 | 98.4*
O=C1CSC(=S)N1c1cccc(O)c1 | 2.9 | -0.3 | 4.4 | -2.9
CCn1c(CN2CCN(c3ccc(Cl)cc3)CC2)nc2ccccc21 | 1.1 | 3.4 | -3.2 | 95.7*
CN1CCN(S(=O)(=O)c2ccc(N3CCN(c4ccccc4Cl)CC3)nc2)CC1 | 1.3 | -1.0 | -2.6 | x
O=C(NCc1ccco1)c1cc(-c2ccccc2)c(N2CCOCC2)s1 | -4.6 | -4.0 | 1.1 | 86.6*
Nc1cccc(-c2nc3ccccc3s2)c1 | 4.1 | -8.6 | 4.6 | 98.6*
Cc1cc2c(NCc3ccccc3)ncnc2s1 | 0.2 | 7.5 | -2.5 | -5.4
Cc1ccn2cc(-c3cccc(S(=O)(=O)N4CCCC4)c3)nc2c1 | 0.0 | -17.0 | -6.9 | 97.4*
O=C(Nc1ccc2snnc2c1)N1CCSCC1 | 1.3 | -2.6 | 2.6 | 92.9*
COC(C/C=C\C(=O)[C@H](C)OCc1ccccc1)OC | 2.0 | 4.3 | 11.4 | 83.2*
O=C(O)c1cccnc1SCc1ccccc1Cl | -2.4 | -15.6 | 2.0 | 6.2
Cc1ccc2c(c1)CCCN2S(=O)(=O)c1cccc(C(=O)Nc2ccccc2C(=O)O)c1 | -2.5 | 5.5 | 6.4 | 98.1*
O=C(NCC1CCCO1)c1ccc2c(c1)N(Cc1ccc(Cl)cc1)CCS2 (centres undefined) | -1.5 | x | -5.1 | x
COc1ccc(NS(=O)(=O)c2ccc3oc(=O)c4[nH]c(=O)c(=O)n(C)c4c3c2)cc1 | 4.2 | -4.8 | -4.0 | 3.9
O=S(=O)(O)Sc1ccccc1 | 6.5 | x | 2.5 | x
SMILES | GC-A act | HDAC3 inhib | NPR2 activator | ALR inh
COC(=O)c1ccc(NC(=O)CSc2nncn2-c2ccccn2)cc1 | 1.2 | -8.9 | -7.3 | 98.7*
CCC(C)(C)C1CCc2c(sc(NC(=O)c3ccccc3C(=O)O)c2C#N)C1 (centres undefined) | 3.9 | 6.6 | -2.4 | 62.9
CCCN1C(=O)c2ccc(C(=O)Nc3ccccc3C(=O)O)cc2C1=O | -0.9 | 4.8 | -3.1 | 97.0*
CCC(C)(C)n1nnnc1CN1CCN(c2ccc(OC)cc2)CC1 | 3.5 | -2.7 | 9.0 | 93.5*
CCOc1ccc(CNS(=O)(=O)c2cc(-c3cc(C)no3)ccc2OC)cc1OC | -2.1 | -4.9 | -3.2 | 0.7
NCCc1nnc(SCC(=O)Nc2ccc(Br)cc2)o1 | -0.3 | -1.1 | 1.5 | 98.2*
O=C(c1ccc2c(c1)N(Cc1ccc(F)cc1)CCS2)N1CCOCC1 | -0.4 | -9.4 | 3.9 | 99.2*
CCc1nc(Nc2ccc(N3CCN(C(C)=O)CC3)cc2)c2oc3ccccc3c2n1 | 14.9 | 3.6 | 19.6 | 96.5*
CCOC(=O)c1sc(NNC(=O)c2ccc(C)cc2)nc1C | 0.1 | -4.4 | 1.8 | x
COc1ccc(Cl)cc1NC(=S)NC1CCCC1 | -0.9 | 3.1 | -6.7 | 1.2
CCN(CC)c1ccc(C2C(C(=O)OCCOC(C)C)=C(C)NC3=C2C(=O)CCC3)cc1 (centres undefined) | -2.7 | -1.5 | -0.9 | 98.8*
S=c1[nH]nc(-c2cccnc2)n1/N=C/c1ccccc1 | -0.2 | 2.1 | 2.9 | x
O=C1CCCC2=C1C(c1ccc(Br)cc1)c1c([nH]c(=S)[nH]c1=O)N2 (centres undefined) | 3.5 | 18.6 | 1.6 | 83.0*
N#Cc1c(SCC(=O)Nc2cccc(C(F)(F)F)c2)sc2c(O)cc(=O)[nH]c12 | 4.5 | 1.6 | 1.0 | 99.4*
Cc1cc(C)nc(Nc2ccc(O)cc2)n1 | -1.4 | 5.5 | -6.0 | 99.7*
CCCCCC(=O)N1C[C@@H](O)[C@H](n2cc(-c3ccc(F)cc3)nn2)C[C@@H]1c1ccccc1 | 3.3 | x | -5.8 | x
CCN1C(C)=C(C)S/C1=C1\SC(=S)N(C2CCCCC2)C1=O | -4.2 | -0.7 | -7.7 | x
Cc1ccc2nc(-c3ccc(NS(C)(=O)=O)cc3)cc(-c3ccccc3)c2c1 | -6.1 | 4.9 | -7.1 | -4.0
CCC(=O)Nc1ccc(SC#N)cc1C | x | 3.1 | x | 98.4*
C=CCOc1ccc(CNCCO)cc1OCC | 1.0 | -0.8 | -1.8 | x
CN(C)c1ccc(N/C=C/C(=O)c2ccccc2)cc1 | 6.6 | 5.8 | -1.8 | 40.0
CCOc1ccccc1C(=O)Nc1ccc(C(=O)NCC2COc3ccccc3O2)cc1 (centres undefined) | -4.5 | x | -3.6 | x
O=C(CSc1nnc(CNC(=O)c2ccccc2F)o1)Nc1ccc2c(c1)OCCO2 | 6.1 | 1.3 | 6.8 | x
CCn1cc(SCC(=O)Nc2cc(C)on2)c2ccccc21 | 3.0 | x | -1.4 | 95.1*
COc1cccc(CO[C@H]2C=C[C@@H](c3ccccc3)O[C@@H]2CO)c1 | 3.5 | x | 5.5 | x
SMILES | GC-A act | HDAC3 inhib | NPR2 activator | ALR inh
CCCCN(C(=O)CSc1nnc(-c2ccco2)o1)c1c(N)n(Cc2ccccc2)c(=O)[nH]c1=O | -3.5 | 0.6 | -0.5 | 1.7
CCN(CC)CCCNC(=O)c1ccc2c3n(nc2c1)-c1ccc(Cl)cc1CO3 | 4.5 | -3.2 | -2.0 | 99.2*
CCCCN=Cc1c(C)[nH]n(-c2ccccc2)c1=S | 0.6 | 1.0 | -0.5 | 30.7
Cc1cccc(/C=C/C(=O)c2cc(Br)ccc(=O)c2O)c1 | -4.5 | 7.1 | -9.0 | 97.7*
CCOC(=O)c1ccc(NC(=O)CSCCC(=O)O)cc1 | -1.5 | -3.3 | -0.9 | 98.7*
COC(=O)[C@]12C[C@H](CC(=O)NCCC(C)C)C(=O)N(Cc3ccc(Cl)cc3Cl)C1=C[C@H](C1CCCC1)O[C@@H]2C | -22.3 | x | -11.4 | x
COC(=O)C1=C(C)Nc2[nH]c(=S)[nH]c(=O)c2C1c1ccc(O)cc1 (centres undefined) | -1.4 | x | 0.3 | 31.4
CCCCC(=O)Nc1ccnc(-c2cccnc2)n1 | 0.0 | 8.6 | -3.6 | 84.8*

Source: PubChem BioAssay (several laboratories)
